For 40 molecules, Potency and activity change results are on record in PubChem BioAssay (Tox21).

Records with an inconclusive call do not appear. Where a call stands in place of a potency, no number is given. Unmarked numbers belong to inactive results. The source made the active and inactive calls. The call rests on the fitted dose curve; in most records, active means well fitted activation curve with a large enough effect in the repeat runs; inconclusive means weak or mixed curves; inactive means flat fitted curve, though single readings scatter.

The experiment can be described thus: A CellTox Green Cytotoxicity Assay to monitor cytotoxicity in HEK293 cells - 16 hour (AID 1224888). Further: nearly all actives have a fitted effect of over 35% in size. Conditions: CellTox Green fluorescence; series mostly up to 76.8 µM. From the text: National Center for Advancing Translational Sciences [NCATS]
NIH Chemical Genomics Center [NCGC]
U.S. Environmental Protection Agency [EPA]
National Institutes of Environmental Health Sciences [NIEHS]
National Toxicology Program [NTP]
Cell-based models are critical for drug discovery. Determining the natural cytotoxic effects resulting from test compounds is an essential research activity. A CellTox Green Cytotoxicity Assay to monitor cytotoxicity in real time of continues cell culture during 40 hours of the compound treatment was used to screen Tox21 10K library compounds in Hek293 cells. CellTox Green Cytotoxicity Assay is a nonlytic, homogeneous, biofluorescent method to measure cytotoxicity in cell culture after experimental manipulation. The assay system uses a proprietary asymmetric cyanine dye that is excluded from viable cells but preferentially stains the dead cell's DNA. […] Viable cells produce no appreciable increases in fluorescence. Therefore, the fluorescence signal produced by the binding interaction with dead cell DNA is proportional to cytotoxicity.
The mixture of Hek293 cell suspension and reagents were dispensed at 600cells/6 ul/well in 1536-well tissue culture treated black solid bottom plates using a Multidrop dispenser. After the assay plates were incubated at a 37 C/5% CO2 incubator for 5 hours, 23 nL of compounds dissolved in DMSO, positive and negative controls was transferred to the assay plate by a pintool work station. The plates were incubated at 37 C for 40 hours. The fluorescence intensity were measured at 0h, 8h, 16h, 24h, 32h and 40h time points using ViewLux plate reader during compound treatment.
On to `Cc1cc(S(=O)(=O)O)c(N)cc1Cl`, for which the Potency result is “inactive”. The same measure, in the same setting: the same measure for `CCCCC(=O)O[C@]1(C(=O)CO)[C@H](C)C[C@H]2[C@@H]3CCC4=CC(=O)C=C[C@]4(C)[C@@]3(F)[C@@H](O)C[C@@]21C`: “inactive”.

As for `CCC1(C)NC(=O)NC1=O` (stereo not given), the Potency result was “inactive”.

For `CC(C)(C)c1cccc(O)c1`, the Potency entry is “inactive”. The same measure, in the same setting: under `Cc1nc(-c2ccccn2)ncc1C(=O)Nn1cc(C)c2cc(F)ccc21` stands “inactive”. Same read-out and setting: the same measure for `OCCN(CCO)CCN(CCO)CCO`: “inactive”; for `CCc1cc2cc(OC)c(OC)cc2c(Cc2ccccc2)n1`: “inactive”; for `CCCC(CCC)(C(=O)OCC)C(=O)OCC`: “inactive”. On the same count and under the same terms, under `O=Cc1ccc(F)c(Br)c1` stands “inactive”; under `CC1(O)CSC(C)(O)CS1` (stereo not given), “inactive”; under `CCNCCO`, “inactive”. Turning to `C/C(=N\O)[C@@H](C)NCC(C)(C)CN[C@H](C)/C(C)=N/O`, the Potency result was “inactive”.

With `NC(=O)Cc1cccc(C(=O)c2ccccc2)c1N`, the Potency entry was “inactive”. For `CC(C)C[C@H](NC(=O)OCC1c2ccccc2-c2ccccc21)C(=O)O`, the Potency result was “inactive”.

For `C[C@@H]1CN(c2c(F)c(F)c3c(=O)c(C(=O)O)cn(C4CC4)c3c2F)C[C@H](C)N1`, the activity change is 1.09% [at 15.8 µM, stronger effect = higher value]. Regarding `CCOC(=O)CS`, the Potency result was “inactive”. Same read-out and setting: under `CC1=NN(c2cc(Cl)c(S(=O)(=O)O)cc2Cl)C(=O)C1N=Nc1ccc(S(=O)(=O)O)cc1` (stereo not given) stands “inactive”. For the molecule `NC(Cc1ccc(F)cc1)C(=O)O` (stereo not given), the activity change is 17.7% [at 6.97 µM, stronger effect = higher value]. As to `CCCCOc1cc(C(=O)NCCN(CC)CC)c2ccccc2n1`, the Potency entry was “inactive”.

Regarding `O=C(O)CN(CCN(CC(=O)O)CC(=O)O)CCN(CC(=O)O)CC(=O)O`, the activity change was 12.4% [at 15.8 µM, stronger effect = higher value].

As for `COc1nc(C)nc(NC(=O)NS(=O)(=O)c2ccccc2OCCCl)n1`, the Potency result is “inactive”. The same measure, in the same setting: the same measure for `CCCCCCn1c(=O)c2c(ncn2C)n(C)c1=O`: “inactive”. On the same count and under the same terms, the same measure for `C=CCCC=C`: “inactive”.

As to `CC1(C)S[C@@H]2[C@H](NC(=O)C(C(=O)O)c3ccccc3)C(=O)N2[C@H]1C(=O)O` (stereo not given in full), the Potency entry is “inactive”. On to `CCCN(CCC)C(=O)C(CCC(=O)O)NC(=O)c1ccccc1` (stereo not given), for which the Potency entry is “inactive”. Still for that read-out and setting: under `CCCCc1ccc2nc(NC(=O)OC)[nH]c2c1` stands “inactive”; under `C=O`, “inactive”.

Regarding `CCOc1ccc(OCC)c(Cl)c1`, the Potency result was “inactive”. Same read-out and setting: under `CCCCCOc1ccc(C2SC(=O)NC2=O)cc1OCC` (stereo not given) stands “inactive”; under `Cc1c(-c2ccccc2)oc2c(C(=O)OCCN3CCCCC3)cccc2c1=O`, “inactive”. The same measure, in the same setting: under `N#CSCC(=O)O` stands “inactive”. On the same count and under the same terms, under `O=C(O)C(=O)Cc1c[nH]c2ccccc12` stands “inactive”; under `ICCc1ccccc1`, “inactive”; under `Oc1ccccc1C=NCc1ccccc1`, “inactive”. With `CC(=O)O[C@H]1CC[C@@]2(C)C(=CC[C@@H]3[C@@H]2CC[C@]2(C)C(C(C)=O)=CC[C@@H]32)C1`, the Potency entry is “inactive”. On the same count and under the same terms, the same measure for `CCCCCCCOC(=O)CCC`: “inactive”. The same measure, in the same setting: the same measure for `O=C(O)[C@@H](O)[C@H](O)[C@H](O)[C@@H](O)C(=O)O`: “inactive”.

Turning to `CCC(=O)c1ccc2c(c1)N(CCCN(C)C)c1ccccc1S2`, the Potency result is “inactive”. Same read-out and setting: the same measure for `CN1CCN(c2c(F)cc3c(=O)c(C(=O)O)cn4c3c2SCC4)CC1`: “inactive”; for `NC(=O)NS(=O)(=O)c1ccc(Cl)cc1`: “inactive”.
